Here are results for 15 sequences from PMC3218832.

Among the targets are RELARELA (p65 homodimer) (Homo sapiens, UniProt Q04206 1-307); p50p50 homodimer (Homo sapiens, UniProt P19838 7-356); RELB subunit;p50 subunit (Homo sapiens;Homo sapiens, UniProt Q01201;P19838 120-401;7-356).
Holding throughout (experiment): protein binding microarray; high values mean tight binding
Common to all, as to conditions: dsDNA, one strand shown

The target in the next assay is T1, p52p52 homodimer (Homo sapiens, UniProt Q00653 4-332).
T1 sequence: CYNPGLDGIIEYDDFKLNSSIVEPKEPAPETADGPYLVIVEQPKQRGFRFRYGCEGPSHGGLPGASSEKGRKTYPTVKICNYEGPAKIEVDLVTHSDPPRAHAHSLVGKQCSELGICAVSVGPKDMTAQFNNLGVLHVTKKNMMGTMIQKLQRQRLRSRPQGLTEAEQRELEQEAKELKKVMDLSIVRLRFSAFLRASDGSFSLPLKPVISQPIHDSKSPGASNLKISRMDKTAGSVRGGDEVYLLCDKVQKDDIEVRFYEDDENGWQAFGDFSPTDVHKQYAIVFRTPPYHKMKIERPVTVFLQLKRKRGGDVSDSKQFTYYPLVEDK

Assay [1] has as its target RELA (p65) subunit of heterodimer;p50 subunit (Homo sapiens;Homo sapiens, UniProt Q04206;P19838 1-307;7-356).
Assay [2] concerns the target RELA (p65) subunit of heterodimer;p52 subunit (Homo sapiens;Homo sapiens, UniProt Q04206;Q00653 1-307;4-332).
Another assay deals with T2, RELB subunit;p52 subunit (Homo sapiens;Homo sapiens, UniProt Q01201;Q00653 120-401;4-332).
T2 sequence 1: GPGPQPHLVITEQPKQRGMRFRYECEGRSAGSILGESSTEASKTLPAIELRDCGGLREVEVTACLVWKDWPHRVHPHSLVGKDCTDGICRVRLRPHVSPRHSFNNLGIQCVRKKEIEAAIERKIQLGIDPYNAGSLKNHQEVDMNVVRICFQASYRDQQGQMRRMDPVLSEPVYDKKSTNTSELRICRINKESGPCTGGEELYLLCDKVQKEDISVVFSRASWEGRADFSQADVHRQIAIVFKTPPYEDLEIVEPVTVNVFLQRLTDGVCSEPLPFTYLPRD
T2 sequence 2: T1 sequence

Assay [3] deals with C-Rel subunit;p50 subunit (Homo sapiens;Homo sapiens, UniProt Q04864;P19838 1-285;7-356).
In assay [4] the target is T3, C-Rel subunit;p52 subunit (Homo sapiens;Homo sapiens, UniProt Q04864;Q00653 1-285;4-332).
T3 sequence 1: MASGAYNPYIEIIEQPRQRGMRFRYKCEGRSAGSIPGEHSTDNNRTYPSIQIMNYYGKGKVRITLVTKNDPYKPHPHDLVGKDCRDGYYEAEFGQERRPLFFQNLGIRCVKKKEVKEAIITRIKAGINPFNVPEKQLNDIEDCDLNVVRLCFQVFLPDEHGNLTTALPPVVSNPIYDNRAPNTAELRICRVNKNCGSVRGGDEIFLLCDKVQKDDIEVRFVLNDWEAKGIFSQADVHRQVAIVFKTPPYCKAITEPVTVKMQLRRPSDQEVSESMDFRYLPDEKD
T3 sequence 2: T1 sequence

p50p50 homodimer, sequence (P19838 7-356): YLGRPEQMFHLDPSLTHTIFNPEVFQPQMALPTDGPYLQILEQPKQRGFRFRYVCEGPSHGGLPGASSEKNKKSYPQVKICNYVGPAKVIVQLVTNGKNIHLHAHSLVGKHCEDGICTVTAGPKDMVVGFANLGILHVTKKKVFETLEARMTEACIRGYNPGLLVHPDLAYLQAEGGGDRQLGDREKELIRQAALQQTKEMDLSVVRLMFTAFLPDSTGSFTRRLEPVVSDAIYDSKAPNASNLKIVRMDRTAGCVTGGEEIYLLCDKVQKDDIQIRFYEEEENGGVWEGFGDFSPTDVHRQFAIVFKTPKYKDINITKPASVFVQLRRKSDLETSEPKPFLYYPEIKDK
RELARELA (p65 homodimer), sequence (Q04206 1-307): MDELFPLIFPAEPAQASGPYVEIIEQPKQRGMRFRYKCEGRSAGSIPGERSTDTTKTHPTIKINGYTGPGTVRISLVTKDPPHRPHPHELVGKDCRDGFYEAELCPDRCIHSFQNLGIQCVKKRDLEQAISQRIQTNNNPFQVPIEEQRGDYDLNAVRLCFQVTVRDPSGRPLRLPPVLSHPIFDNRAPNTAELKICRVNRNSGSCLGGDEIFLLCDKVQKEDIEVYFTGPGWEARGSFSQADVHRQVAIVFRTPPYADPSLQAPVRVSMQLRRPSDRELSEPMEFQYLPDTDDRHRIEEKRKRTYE
RELA (p65) subunit of heterodimer;p50 subunit, sequence (Q04206 1-307, chain 1 of 2): as the sequence (Q04206 1-307) above
RELA (p65) subunit of heterodimer;p50 subunit, sequence (P19838 7-356, chain 2 of 2): as the sequence (P19838 7-356) above

CGATAATTCCC: the binding signal with RELARELA (p65 homodimer) stood at 2.04 z-score; with p50p50 homodimer, 0.948 z-score; in the assay with p52p52 homodimer, 0.738 z-score; in assay [1] it was 1.43 z-score; in [2], 0.974 z-score; with RELB subunit;p50 subunit, 0.871 z-score. In addition, the binding signal with RELB subunit;p52 subunit was 0.87 z-score; in assay [3] it was 1.51 z-score; in assay [4], 1.12 z-score.

As to GGATTGTTCCC, the binding signal with RELARELA (p65 homodimer) was 0.75 z-score; with p50p50 homodimer, -0.265 z-score; with p52p52 homodimer it was -0.233 z-score; in assay [1], -0.0316 z-score; in assay [2], -0.0574 z-score; with RELB subunit;p50 subunit, -0.257 z-score. Further, the binding signal was -0.307 z-score in the assay with RELB subunit;p52 subunit, 0.0336 z-score in assay [3] and 0.152 z-score in assay [4].

On to CAAGATCTCCT, for which the binding signal with RELARELA (p65 homodimer) is -0.508 z-score; with p50p50 homodimer it was -1.36 z-score; with p52p52 homodimer it was -0.744 z-score; in [1] it was -1.11 z-score; in assay [2], -1.02 z-score; with RELB subunit;p50 subunit, -1.04 z-score. In addition, the binding signal with RELB subunit;p52 subunit was -1.06 z-score; in [3], -1.49 z-score; in assay [4], -1.01 z-score.

GGGTTTGCCCT: the binding signal with RELARELA (p65 homodimer) is 1.25 z-score; with p50p50 homodimer it was -0.184 z-score; with p52p52 homodimer, 0.265 z-score; in assay [1], 0.277 z-score; in [2], 0.423 z-score; with RELB subunit;p50 subunit it was -0.518 z-score. For the same sequence, the values for the binding signal (with RELB subunit;p52 subunit; in [3]; in [4]) were -0.154 z-score, 0.409 z-score and 0.225 z-score, respectively.

Consider AGGTATTTCCC, for which the binding signal stood at 2.88 z-score in the assay with RELARELA (p65 homodimer); 0.816 z-score in the assay with p50p50 homodimer; 2.74 z-score with p52p52 homodimer; 1.5 z-score in assay [1]; 2.11 z-score in assay [2]; 1.27 z-score in the assay with RELB subunit;p50 subunit. Further, the binding signal in the assay with RELB subunit;p52 subunit came out at 1.85 z-score; in [3] it was 1.43 z-score; in [4], 2.34 z-score.

CGGAGCGCCCT: the binding signal is -0.577 z-score in the assay with RELARELA (p65 homodimer); -1.84 z-score in the assay with p50p50 homodimer; -0.701 z-score in the assay with p52p52 homodimer; -0.94 z-score in assay [1]; -0.911 z-score in [2]; -1.13 z-score in the assay with RELB subunit;p50 subunit. Also, the binding signal in the assay with RELB subunit;p52 subunit is -0.954 z-score; in assay [3], -1.21 z-score; in assay [4] it was -1.01 z-score.

As to AAGTGTGTCCT, the binding signal in the assay with RELARELA (p65 homodimer) was -0.0699 z-score; with p50p50 homodimer, -1.1 z-score; with p52p52 homodimer, -0.57 z-score; in [1], -0.888 z-score; in [2] it was -0.62 z-score; in the assay with RELB subunit;p50 subunit, -0.808 z-score. For the same sequence, the binding signal was -0.709 z-score with RELB subunit;p52 subunit, -0.908 z-score in assay [3] and -0.763 z-score in [4].

Turning to AAATTGGCCCC, the binding signal is -0.344 z-score in the assay with RELARELA (p65 homodimer); 0.122 z-score with p50p50 homodimer; -0.144 z-score with p52p52 homodimer; 0.118 z-score in [1]; -0.121 z-score in assay [2]; 0.375 z-score with RELB subunit;p50 subunit. Moreover, the binding signal with RELB subunit;p52 subunit was 0.258 z-score; in assay [3] it was 0.04 z-score; in assay [4] it was -0.0339 z-score.

As to GAGAAGCCCCT, the binding signal in the assay with RELARELA (p65 homodimer) is -0.384 z-score; with p50p50 homodimer, 1.19 z-score; with p52p52 homodimer it was 1.26 z-score; in assay [1], 1.3 z-score; in assay [2], 1.14 z-score; in the assay with RELB subunit;p50 subunit it was 1.22 z-score. For the same sequence, the results for the binding signal (with RELB subunit;p52 subunit; in [3]; in assay [4]) were 1.41 z-score, 0.87 z-score and 0.78 z-score, respectively.

As for GAGAGTATCCC, the binding signal in the assay with RELARELA (p65 homodimer) was -0.187 z-score; with p50p50 homodimer, -0.91 z-score; with p52p52 homodimer, -0.43 z-score; in assay [1] it was -0.602 z-score; in [2], -0.673 z-score; in the assay with RELB subunit;p50 subunit it was -0.546 z-score. Moreover, the binding signal in the assay with RELB subunit;p52 subunit is -0.687 z-score; in [3], -0.656 z-score; in [4], -0.641 z-score.

Turning to CAATAATCCCT, the binding signal with RELARELA (p65 homodimer) was -0.146 z-score; with p50p50 homodimer, 0.635 z-score; with p52p52 homodimer, 0.735 z-score; in assay [1], 0.226 z-score; in assay [2], 0.493 z-score; in the assay with RELB subunit;p50 subunit, 0.496 z-score. The binding signal was 0.698 z-score with RELB subunit;p52 subunit, 0.212 z-score in assay [3] and 0.284 z-score in assay [4].

For the sequence AGATGAATCCT, the binding signal is -0.706 z-score with RELARELA (p65 homodimer); -1.32 z-score with p50p50 homodimer; -0.542 z-score with p52p52 homodimer; -1 z-score in [1]; -0.972 z-score in [2]; -1.28 z-score with RELB subunit;p50 subunit. Moreover, the values for the binding signal (with RELB subunit;p52 subunit; in [3]; in assay [4]) were -1.16 z-score, -1.39 z-score and -0.907 z-score, respectively.

AAGAGTACCCT: the binding signal in the assay with RELARELA (p65 homodimer) is -0.409 z-score; in the assay with p50p50 homodimer, 0.828 z-score; with p52p52 homodimer it was 0.248 z-score; in [1], 0.398 z-score; in assay [2], 0.224 z-score; with RELB subunit;p50 subunit it was 0.66 z-score. The binding signal in the assay with RELB subunit;p52 subunit was determined as 0.374 z-score; in assay [3], 0.116 z-score; in [4] it was 0.104 z-score.

As for AAATGACCCCT, the binding signal is -0.474 z-score with RELARELA (p65 homodimer); 0.593 z-score with p50p50 homodimer; 0.182 z-score in the assay with p52p52 homodimer; 0.135 z-score in assay [1]; 0.303 z-score in assay [2]; 0.241 z-score with RELB subunit;p50 subunit. For the same sequence, the figures for the binding signal (with RELB subunit;p52 subunit; in assay [3]; in assay [4]) were 0.325 z-score, -0.224 z-score and 0.165 z-score, respectively.

As to CAGAATACCCT, the binding signal with RELARELA (p65 homodimer) worked out at 0 z-score; in the assay with p50p50 homodimer, 1.12 z-score; with p52p52 homodimer it was 0.546 z-score; in [1], 0.635 z-score; in assay [2], 0.477 z-score; with RELB subunit;p50 subunit, 0.743 z-score. The binding signal in the assay with RELB subunit;p52 subunit was determined as 0.882 z-score; in [3] it was 0.496 z-score; in assay [4], 0.421 z-score.
